# From PubChem
# This is a sample that favours compounds with a hit; in the whole collection about 15% have one here.
# RORgamma inh: inhibitors of mouse ROR gamma transcriptional activity; Drosophila S2 Gal4-RORgamma UAS-luciferase reporter, 20 h; Potency, µM (series often up to 53.6 µM), without a hit: at the highest dose activity change, negative = inhibition, usual class: inhibitors; actives 5.4% (n = 310,000); note: nearly all actives have a fitted effect of over 60% in size
# Target sequence (P51450 whole entry, looked up, the tested form may be a part): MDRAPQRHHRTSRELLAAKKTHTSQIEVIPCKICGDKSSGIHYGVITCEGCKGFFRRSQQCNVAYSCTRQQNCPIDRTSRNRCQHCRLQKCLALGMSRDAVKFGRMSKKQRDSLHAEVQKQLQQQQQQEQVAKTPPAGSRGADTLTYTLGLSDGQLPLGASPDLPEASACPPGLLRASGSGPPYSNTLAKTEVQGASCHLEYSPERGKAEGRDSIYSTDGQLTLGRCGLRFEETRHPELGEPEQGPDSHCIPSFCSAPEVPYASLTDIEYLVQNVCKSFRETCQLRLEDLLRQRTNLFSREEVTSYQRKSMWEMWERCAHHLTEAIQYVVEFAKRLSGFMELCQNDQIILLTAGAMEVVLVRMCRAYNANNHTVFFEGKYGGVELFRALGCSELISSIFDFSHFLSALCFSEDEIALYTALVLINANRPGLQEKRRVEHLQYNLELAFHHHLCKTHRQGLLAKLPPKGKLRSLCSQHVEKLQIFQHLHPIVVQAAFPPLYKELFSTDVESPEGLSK
#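 Read-out: Photinus luciferase luminescence; inhibitors lower reporter signal. Insect Schneider cells with Gal4-ROR gamma fusion under metallothionein promoter, UAS reporter; 700 uM final copper sulfate induction, 20 hr, ambient temperature.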
# TDP1 cell noCPT: qHTS for Inhibitors of human tyrosyl-DNA phosphodiesterase 1 (TDP1): qHTS in cells in absence of CPT; DT40 Tdp1-/- hTDP1 cells, no CPT, ATP luminescence, 48 h; Potency, µM (highest dose often 46.2 µM), for the others: at the top dose activity change, negative = growth inhibition, actives largely listed as inhibitors; actives 15% (n = 420,000); AID 686978, 2013; note: nearly all actives have a fitted effect of over 55% in size
#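 Seeded 400 DT40-hTDP1 cells/well (vehicle DMSO, no 20 nM CPT); pinned compounds; ≥48 hr at 37 °C; CellTiter-Glo luminescence as viability measure.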
# Gal4-VP16 FLuc: inhibits Gal4-VP16 luciferase reporter, ROR gamma counter-screen. actives 3.5% (n = 310,000). AID 2546. Drosophila S2 Gal4-VP16 UAS-luciferase, luminescence, 20 h. Potency, µM (top dose mostly 53.6 µM), for the others: at the highest dose activity, negative = inhibition, actives largely listed as inhibitors;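 note: Gal4-VP16 expression switched on by copper sulfate through the metallothionein promoter; nearly all actives have a fitted effect of over 50% in size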
# 12-LOX inh: inhibitors of human 12S-lipoxygenase ALOX12; P18054; Potency, µM (highest dose often 108 µM), for the others: top-dose activity change, negative = inhibition, usual class: inhibitors; actives 1.1% (n = 580,000); AID 1671190; purified 12hLO, xylenol orange hydroperoxide absorbance
#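 Hydroperoxide product was detected by ferrous iron/xylenol orange as the 573 to 405 nm absorbance ratio. Arachidonic acid at 40 uM (final) was turned over for 30 min at room temperature by 150 nM human 12hLO, pH 7.0 Hepes buffer, after 15 min compound preincubation.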
# ELG1 repair inh: inhibitors of ELG1-dependent DNA repair in HEK293T cells | HEK293T ELG1-luciferase reporter, luminescence, 16 h; DNA damage induced by 5-fluorouridine | Potency, µM (highest dose often 46.1 µM), inactives show at the top dose activity change, negative = inhibition, usual class: inhibitors | actives 2.3% (n = 330,000) | AID 504467; note: nearly all actives have a fitted effect of over 55% in size
#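 Reporter activity after DNA damage by 5-fluorouridine is monitored. Compound-treated cells incubate 16 hr at 37 °C, then ONE-Glo is added for 30 min before luminescence reading.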
# TDP1 cell CPT: growth inhibition of DT40 Tdp1-/-;hTDP1 cells with camptothecin (screen for TDP1 inhibitors) | chicken DT40 Tdp1-/-;hTDP1 cells + 20 nM CPT, ATP luminescence, 48 h | Potency, µM (titrated, usually from 46.2 µM), for the others: top-dose activity change, negative = growth inhibition, usual class: inhibitors | actives 12% (n = 420,000) | AID 686979; note: nearly all actives have a fitted effect of over 55% in size
#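 Chicken DT40 Tdp1-/- cells complemented with human TDP1, 400 cells/well, exposed to compounds plus 20 nM camptothecin for at least 48 h at 37 C; viability read as ATP content by CellTiter-Glo luminescence.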
# * marks the source's active call; other numbers are inactive results; ? = inconclusive; . = no result given; [ ] = another dose, or the depositor's remark. Calls come from the whole dose curve; as a rule, active = well fitted curve in the direction sought with a large enough effect; inconclusive = small, poorly fitted or top-dose-only effect, or another doubt; inactive = no such curve, though single readings can be large; an effect the other way counts as inactive or inconclusive. % is set by controls: 0 for no effect and ±100 for the full control effect; potency is the fitted concentration of half-maximal effect.
SMILES,RORgamma inh,TDP1 cell noCPT,Gal4-VP16 FLuc,12-LOX inh,ELG1 repair inh,TDP1 cell CPT
Cc1cccc(-c2ocnc2C(=O)NCCc2ccccc2)c1,.,.,.,6.1%,.,.
CCS(=O)(=O)N1CCC(N2CCCC(C(=O)NCCc3ccccc3)C2)CC1 (configuration not stated),.,.,.,8.0%,.,.
CCC(CO)Oc1cc(NCc2ccccn2)c2ncn(C(C)C)c2c1 (configuration not stated),.,-7.3%,.,1.9%,-13.2%,-21.0%
COc1ccc(CCn2nc3n(c2=O)CCN(Cc2ccccc2C)C3=O)cc1,.,.,.,9.5%,.,.
O=C(NCCc1cnc[nH]1)[C@@H]1C[C@H]2C(=O)NCCCCCCN(S(=O)(=O)c3ccccc3)[C@H]2C1,.,.,.,17.6%,.,.
O=c1[nH]n(Cc2ccccc2)c(=O)c2ccccc12,?,8.91µM*,5.0%,5.9%,?,?
COc1cccc2cc(-c3cc(=O)oc4cc(O)ccc34)c(=O)oc12,.,.,.,-23.7%,.,.
Cc1ccc(C)c(CN2CCC(CNC(=O)Nc3ccc(Cl)cc3)CC2)c1,2.9%,?,-15.3%,-33.7%,7.3%,20.6µM*
CC(=O)c1ccc(N2CCN(C(=O)/C=C/c3ccc(S(=O)(=O)NCc4ccco4)cc3)CC2)cc1,22.5%,20.6µM*,-22.6%,-1.3%,7.3µM*,20.6µM*
COc1cc(C(=O)NCC(c2cccs2)N(C)C)cc(Cl)c1OC(C)C (configuration not stated),37.2%,20.6µM*,2.6%,-25.0%,?,?
COc1ccccc1NC(=O)Nc1nc(CC(=O)N2CCN(c3ccccc3)CC2)cs1,.,?,.,?,?,16.4µM*
CCOC(=O)c1ccc(Nc2c(-c3ccc(O)cc3)nc3nc[nH]n23)cc1,.,?,.,38.0%,.,?
S=C1NC[C@H](Cc2ccccc2)N1CCCCC1CCCCC1,0.708µM*,25.9µM*,5.01µM*,35.5µM*,0.0%,?
CCOc1ccc(S(=O)(=O)c2cn(Cc3ccccc3C)c3cc(OC)c(OC)cc3c2=O)cc1,.,.,.,-2.9%,.,.
CCC(=O)N1CCN(c2nc3c(s2)CC(C(=O)Nc2ccc(OC)c(F)c2)CC3)CC1 (configuration not stated),.,.,.,25.1µM*,.,.
O=C(NCCCn1ccnc1)c1nn2c(C(F)(F)F)cc(-c3ccc(Br)cc3)nc2c1Cl,?,16.4µM*,?,4.2%,?,23.1µM*
CCCCOc1ccc(C(=O)Nc2ccc(OCC(=O)N3CCOCC3)cc2)cc1,-34.2%,-19.4%,?,5.9%,?,-17.1%
COc1ccc(NC(=O)Nc2ccc(C)c(OCc3cc(=O)n4ccccc4n3)c2)cc1OC,.,.,.,4.7%,.,.
CCOC(=O)c1cnc2c(C)cc(C)cc2c1NCCc1ccc(OC)c(OC)c1,.,23.1µM*,.,0.7%,.,20.6µM*
O=C(O)CNC(=O)C1COc2ccccc2O1 (configuration not stated),-17.8%,-12.6%,-18.2%,4.3%,12.9%,1.8%
O=C(O)c1nn(CC(=O)N(CCc2ccccc2)Cc2ccccc2)c(=O)c2ccccc12,.,.,.,-51.6%,.,.
N#C/C(=C/c1ccc(-c2ccccc2)cc1)C(N)=O,.,.,.,38.8%,.,.
CC(C)NC(=O)C[C@@H]1C[C@H]2O[C@H](CNCc3cnccc3C(F)(F)F)[C@@H](O)[C@H]2O1,.,.,.,21.0%[176 µM],.,.
